High-throughput results as filed in PubChem.
DRD3 agonist = D3 dopamine receptor (human) agonism; P35462; D3R DiscoveRx beta-arrestin cells, luminescence, 90 min; max activation, %; 410,000 tested, 0.58% active; AID 652048; in the data active means max activation above about 30%
Target sequence (P35462 whole entry, looked up): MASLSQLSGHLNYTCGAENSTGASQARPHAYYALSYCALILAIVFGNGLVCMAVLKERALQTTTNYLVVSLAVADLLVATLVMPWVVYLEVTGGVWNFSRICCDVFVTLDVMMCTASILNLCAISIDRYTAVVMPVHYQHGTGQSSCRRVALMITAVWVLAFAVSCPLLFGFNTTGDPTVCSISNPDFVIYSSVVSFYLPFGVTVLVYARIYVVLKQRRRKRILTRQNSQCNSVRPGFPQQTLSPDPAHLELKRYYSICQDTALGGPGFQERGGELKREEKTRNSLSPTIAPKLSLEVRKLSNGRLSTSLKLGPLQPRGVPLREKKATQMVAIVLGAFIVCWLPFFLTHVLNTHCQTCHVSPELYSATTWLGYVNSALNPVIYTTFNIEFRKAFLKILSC
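Agonist mode: compounds and dopamine controls were applied to plated cells for 90 min at 37 degrees C after an overnight attachment at 1500 cells/well. Luminescent read-out followed 30 - 60 minutes at room temperature with DiscoveRx detection reagent.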
B2AR arrestin = recruits beta-arrestin to the human beta2-adrenergic receptor; P07550; 330,000 tested, 0.02% active; beta-arrestin recruitment to beta2AR, cell-based reporter; Potency, µM (titrated, usually from 46.1 µM), actives largely listed as activators; active means well fitted activation curve with a large enough effect; inconclusive means small, poorly fitted or top-dose-only effect; further: nearly all actives have a fitted effect of over 65% in size
TSHR antagonist = blocks TSH signaling through the human TSH receptor; AID 504810; P16473; 330,000 tested, 0.2% active; activity change, negative = inhibition, % at 11.5 µM; TSHR-expressing cells, TSH-stimulated cAMP HTRF, 2 h; active compounds read low;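 active means activity change below a set negative limit, meaning inhibition stronger than a set level, cut at about -70% in these data; inconclusive means activity change between two set negative limits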
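Cell-based HTRF cAMP assay; TSHR cells + compound, TSH EC80 (4nM final), 2 h, 37 deg C. Lysis with anti-cAMP cryptate and cAMP-d2, 30 min RT, read 665/620 nm.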
D3 antag = blocks the human D3 dopamine receptor; D3R cells, DiscoveRx beta-arrestin luminescence, antagonist mode; active compounds read low; max response, negative = inhibition, %; 360,000 tested, 2.5% active; in the data active means max response below about -50%; inconclusive means no clear call, values can overlap the other calls
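Cells expressing the human receptor were seeded at 1500 cells/well, incubated overnight at 37 degrees C in 5% CO2, then exposed to library compounds with dopamine controls for 90 minutes at 37 degrees C before luminescent detection.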
Of the large screens only hits and unclear results are named; the others gave an inactive call. Sampled rows, rich in hits. Any-hit rate of the full collection: about 2.9%.

Cn1c(N)c(C(=O)Nc2ccccc2)c(=O)[nH]c1=O	DRD3 agonist 36 (no result: B2AR arrestin, TSHR antagonist)
Cc1cc(Br)ccc1OCCCCN1CCCCC1	D3 antag -51
CCCCNc1c(-c2ccc(SC(C)CC)c(OC)c2)nc2ccc(C)cn12 (centres undefined)	DRD3 agonist 55, TSHR antagonist inconclusive
CCOC(=O)C(=CNc1ccc(N2CCOCC2)cc1)C(=O)OCC	none
CCN(CC)CCNC(=O)C1c2ccccc2C(=O)N(CCOC)C1c1ccc(F)cc1 (centres undefined)	D3 antag -61.6
Cc1ccc(C2/C(=C(\O)c3c(C)nc4ccccn34)C(=O)C(=O)N2CCN(C)C)o1 (centres undefined)	DRD3 agonist 43
O=C(COc1ccc(Cl)cc1Cl)N/N=C/CCc1ccccc1	D3 antag -55
c1ccc2c(c1)CC(N1CCCCC1)c1ccccc1S2 (centres undefined)	none (no result: B2AR arrestin, TSHR antagonist)
CC1(C(=O)NS(=O)(=O)Cc2ccccc2C(F)(F)F)CCN1C(=O)Cc1cccs1 (centres undefined)	none (no result: B2AR arrestin, TSHR antagonist)
Clc1ccc(OCCCN2CCCC2)cc1Cl	D3 antag -66.5
Cc1ccc(NC(=O)Cn2ncc(Cl)c(Cl)c2=O)cc1S(=O)(=O)N1CCCCC1	D3 antag -57.5
CC(=O)Nc1ccc(OCC(O)CN2CCN(S(=O)(=O)c3ccc(NC(C)=O)cc3)CC2)cc1 (centres undefined)	none
COc1cc(C(=O)ON=C2C=C(C)C(=O)C(C)=C2)cc(OC)c1OC	none
CNC(=O)CSc1nnc(C(C)C)n1C	none
Cn1cc(CN2CCN(c3ccccc3)CC2)c2ccccc21	D3 antag -79
COc1ccc(Br)cc1CN1CCN(C(=O)c2ccco2)CC1	D3 antag -61
CN1CCN(C2=Nc3ccccc3Sc3ccc(Cl)cc32)CC1	none (no result: B2AR arrestin, TSHR antagonist, D3 antag)
COc1ccc(Cl)cc1Cn1c(C)c(C(=O)NCc2cccc(C(F)(F)F)c2)sc1=O	D3 antag -60 (no result: B2AR arrestin, TSHR antagonist)
Brc1cccc(CNc2nc3ccccc3n2CCN2CCCCC2)c1	none
O=C(CSc1nc(=O)[nH]c2c1CCCC2)Nc1ccc(Cl)c(Cl)c1	none (no result: B2AR arrestin, TSHR antagonist, D3 antag)
O=C(CSc1ncn[nH]1)Nc1c(F)cc(F)cc1Br	none
CC(O)[C@@H]1NC(=O)[C@H](CCCCN)NC(=O)[C@@H](Cc2c[nH]c3ccccc23)NC(=O)[C@H](Cc2ccccc2)NC(=O)[C@@H](NC(=O)[C@H](N)Cc2ccccc2)CSSC[C@@H](C(=O)N[C@H](CO)[C@@H](C)O)NC1=O (some centres undefined)	none (no result: B2AR arrestin, TSHR antagonist, D3 antag)
O=C(O)CCSc1nc2ccccc2s1	D3 antag -71.9
O=C(Nc1cccc(F)c1)C1CCN(S(=O)(=O)c2cccc3nsnc23)CC1	none (no result: B2AR arrestin, TSHR antagonist, D3 antag)
O=C(CSc1nc2ccsc2c(=O)n1Cc1ccc(F)cc1)NCc1ccc(Cl)cc1	none (no result: B2AR arrestin, TSHR antagonist, D3 antag)
Cc1cccc(NC(=O)[C@H](NC(=O)[C@@H]2Cc3ccccc3CN2)c2ccccc2)c1	D3 antag -88.9
CCCc1cc(C(=O)Nc2nccs2)cs1	D3 antag -51.5
COc1ccccc1NC(=O)n1ncc2c(C)cccc21	none (no result: B2AR arrestin, TSHR antagonist, D3 antag)
COc1cccc(NC(=O)C(Sc2nnc(Nc3ccccc3C)s2)c2ccccc2)c1 (centres undefined)	D3 antag -54
CCOc1ccc(CNC(=O)CCC(=O)N2CC(C)Sc3ccccc32)cc1 (centres undefined)	none (no result: B2AR arrestin, TSHR antagonist, D3 antag)
CCN1CCN(c2cc(C)c3cc(NC(=O)/C=C/c4ccc(C)cc4)ccc3n2)CC1	none (no result: B2AR arrestin, TSHR antagonist, D3 antag)
CCc1ccc(NC(=O)Cn2c(=O)n(-c3cc(OC)c(OC)c(OC)c3)c(=O)c3ccccc32)cc1	none (no result: B2AR arrestin, TSHR antagonist, D3 antag)
Cc1cccc(CC(=O)NCC(=O)NCc2cc(=O)n(C)c(=O)n2C)c1	TSHR antagonist -90
CN1CCN(CCCNC(=O)Cn2ncc3c4ccccc4n(C)c3c2=O)CC1	none
CCOC(=O)C(=CNc1ccc(-c2ccco2)c(Cl)c1)C(=O)OCC	DRD3 agonist 38
CN(C)CCCSc1nc2ccccc2s1	D3 antag -81.6
O=C(NCCN1CCCCC1)c1cc(OCC(F)(F)F)ccc1OCC(F)(F)F	D3 antag -53.0
CCCCCCCCNCCS(=O)(=O)NCc1ccccc1	D3 antag -81 (no result: B2AR arrestin, TSHR antagonist)
CCCN1C2CCCC1CC(NC(=S)Nc1cccc(C)c1C)C2 (centres undefined)	none
COc1cc(C(=O)OCc2cc(=O)n3nc(C(C)C)sc3n2)cc(OC)c1OC	none (no result: B2AR arrestin, TSHR antagonist, D3 antag)
OCCN1CCN(C2Cc3cc(Cl)ccc3Sc3ccc(Cl)cc32)CC1 (centres undefined) (tested in a mixture with another compound)	D3 antag -72
CN(C)CCCOc1ccc2c(c1)Sc1ccccc1CC2=O	D3 antag inconclusive
C=CCOc1c(Cl)cc(CNc2ccc(N(C)C)cc2)cc1OC	TSHR antagonist -108
COc1ccc(-c2csc3ncnc(Nc4ccccc4)c23)cc1	none (no result: B2AR arrestin, TSHR antagonist, D3 antag)
O=C(C(O)c1ccc(Br)cc1)N1CCC(Nc2ccc3[nH]ncc3c2)CC1 (centres undefined)	D3 antag -81 (no result: B2AR arrestin, TSHR antagonist)
O=C1CCCc2cc(S(=O)(=O)N3CCCC(C(=O)Nc4ccc(F)c(Cl)c4)C3)ccc2N1 (centres undefined)	none (no result: B2AR arrestin, TSHR antagonist, D3 antag)
O=c1oc2ccccc2c(Nc2cccc3ccccc23)c1[N+](=O)[O-]	D3 antag -63
Cc1ccccc1Cn1c(=O)n(CC2CCC(C(=O)N3CCC(C)CC3)CC2)c(=O)c2sccc21 (centres undefined)	none (no result: B2AR arrestin, TSHR antagonist, D3 antag)
Cc1nc2nncn2c(NCc2ccc(Cl)cc2)c1C	none (no result: B2AR arrestin, TSHR antagonist, D3 antag)
COc1ccc(C(CNC(=O)c2ccc(Cl)c(S(=O)(=O)N3CCCC3)c2)N2CCCC2)cc1 (centres undefined)	D3 antag -77
CCn1c(CSc2nc3ccccc3s2)n[nH]c1=S	D3 antag -53.3
CC(C)CCNC(=O)CCn1c(=O)c2cccn2c2cccnc21	none (no result: B2AR arrestin, TSHR antagonist, D3 antag)
C=CC(=O)O	none (no result: B2AR arrestin, TSHR antagonist, D3 antag)
COc1cc(NC(=O)CC[C@H]2O[C@@H](n3cnc4c(NC(=O)c5ccccc5)ncnc43)[C@H](O)[C@@H]2O)cc(OC)c1OC	D3 antag -51.9 (no result: B2AR arrestin, TSHR antagonist)
O=C(NCc1ccccc1F)c1ccc(CN2CC(=O)N3CCCCC3C2=O)cc1 (centres undefined)	none (no result: B2AR arrestin, TSHR antagonist, D3 antag)
